An excerpt weighted towards active compounds, which were near 9.9% of everything screened.
MCF10A rerep – induces DNA re-replication in MCF 10a normal breast cells; MCF 10A DNA re-replication, Hoechst nuclear intensity, 48 h; Potency, µM (top dose mostly 46.1 µM), inactives show top-dose activity, positive = re-replication, usual class: activators; 2.9% of 350,000 active; AID 624296; note: potency is the fitted concentration of half-maximal effect; % of control where 0% means no effect; nearly all actives have a fitted effect of over 50% in size
KB-3-1 cytotox – kills parental KB-3-1 adenocarcinoma cells; Potency, µM (doses to about 46.1 µM), actives largely listed as cytotoxic; 1.4% of 400,000 active; KB-3-1 viability, CellTiter-Glo ATP luminescence, 72 h; AID 1347075; note: potency is the fitted concentration of half-maximal effect; % is set by controls: 0 for no effect and ±100 for the full control effect; nearly all actives have a fitted effect of over 60% in size
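Multi-concentration cytotoxicity screen in KB-3-1 cells grown in DMEM lacking phenol red with 10% FBS. After 72 h at 37 °C with compound, ATP-dependent luminescence was recorded.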
IL1B secr inh – inhibitors of inflammasome signaling (IL-1 beta secretion); 4.7% of 360,000 active; activity change, % at 57.5 µM; THP-1 LPS/ATP IL-1B secretion, AlphaLISA, 16 h; hits give low values; AID 743279; in the data active = activity change below about -50%; inconclusive = mostly about -30% to -49%; note: % is set by controls: 0 for no effect and ±100 for the full control effect
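Secreted IL-1B measured by AlphaLISA bead assay after 16 h compound exposure of THP-1 cells; compounds (final up to 57.5 uM) added 1 h before LPS (250 ng/mL) and ATP (1.25 mM) stimulation; lower signal means less secretion.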
SW480 rereplic – DNA re-replication induction in SW480 cells | SW480 DNA re-replication, Hoechst DNA content imaging, 48 h | AID 624297 | 1.8% of 340,000 active | Potency, µM (series often up to 46.1 µM), for the others: at the top dose re-replication activation, usual class: activators; note: potency is the fitted concentration of half-maximal effect; % of control where 0% means no effect; nearly all actives have a fitted effect of over 55% in size
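SW480 cells exposed to compounds for 48 hr at 37 C, 5% CO2, then Hoechst-stained 40 min. Nuclear DNA content imaged by fluorescence scanning (405 nm excitation, 500-530 nm emission); re-replication scored as increased high-intensity nuclei.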
KB-V1 cytotox – kills drug-selected multidrug resistant KB-V1 cells. Potency, µM (titrated, usually from 46.1 µM), usual class: cytotoxic. KB-V1 MDR cells viability, CellTiter-Glo, 72 h. AID 1347076. 3.4% of 400,000 active; note: potency is the fitted concentration of half-maximal effect; % is set by controls: 0 for no effect and ±100 for the full control effect; nearly all actives have a fitted effect of over 60% in size
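Compound-treated KB-V1 multidrug-resistant cells, 72 h, 37 degrees C; viability by CellTiter-Glo. Fitted qHTS curves give the values.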
* hit, by the source's call; i = inactive; ? = inconclusive; . = no result shown; [ ] = dose if it differs, or a comment. Unless noted, calls come from the whole dose curve; as a rule, active = well fitted curve in the direction sought with a large enough effect; inconclusive = small, poorly fitted or top-dose-only effect, or another doubt; inactive = no such curve, though single readings can be large; an effect the other way counts as inactive or inconclusive.

SMILES	MCF10A rerep	KB-3-1 cytotox	IL1B secr inh	SW480 rereplic	KB-V1 cytotox
Cc1ccc(C(=O)c2c3ccc(C(F)(F)F)cc3[n+]([O-])n2CCCC(N)=O)cc1	12%	i	-4	-9%	i
Cn1cc(S(=O)(=O)c2ccc(Cl)cc2)c(=O)c2cc(F)c(N3CCCC3)cc21	.	i	.	.	i
CCN(CC)C(=O)Cn1cc(S(=O)(=O)CC(=O)NCc2ccc(F)cc2)c2ccccc21	-1%	i	i	-26%	i
O=C(Nc1ccc2nc(SCc3ccc(Cl)cc3)sc2c1)c1ccccc1C(=O)N1CCOCC1	6.5µM*	i	-7	3%	i
O=C(O)c1ccc(Sc2nnc(-c3cccc(Br)c3)o2)c([N+](=O)[O-])c1	11%	i	9	-1%	i
Cc1ccc2nc(-c3ccc(Cl)c(NC(=O)COc4ccc(C(C)C)cc4)c3)oc2c1	.	i	.	.	i
NNc1nccc(Nc2ccccc2C(=O)O)n1	-4%	i	-67*	-1%	i
O=S(=O)(C/C(=C/CO)S(=O)(=O)c1ccccc1)c1ccccc1	0.82µM*	?	-106*	1.2µM*	?
CCO[C@@H]1OC(C(=O)NCc2nc3ccccc3[nH]2)=C[C@H](c2csc3ccccc23)[C@H]1CCCO	26%	?	-56*	19%	i
COc1cc2c(cc1OC)CN(c1ccc(-c3ccccc3OC)nn1)CC2	10%	i	.	6%	?
CCN(CC)C(=O)COc1ccc(/C(C)=N/Nc2ncc(Cl)cc2Cl)cc1	-16%	i	-17	4%	i
COc1cc(OC)cc(C(=O)N2CCN(C(=O)c3ccc(-c4ccccc4)cc3)CC2)c1	-3%	i	-68*	2%	?
O=C(O)c1cc([N+](=O)[O-])ccc1NCc1ccccc1	9%	i	-70*	-12%	i
CCc1ccc(Nc2ncc3c(n2)CC(C)(C)CC3=O)cc1	?	i	-61*	-125%	i
Cn1c2ccccc2c2cc(/C=N/NC(=O)c3cc(O)cc(O)c3)ccc21	?	i	-86*	2%	?
COc1ccc(CC(N)c2csc(NC(=O)Nc3cc(OC)ccc3OC)n2)cc1 (stereo unspecified)	.	i	0	.	i
CCCn1c(N)c(NCCN2CCOCC2)c(=O)n(CC(=O)NCc2ccccc2)c1=O	3%	i	-12	-4%	i
O=C(N/N=C/c1c(O)n(Cc2ccccc2)c(=O)c2ccccc12)c1cccnc1	?	18µM*	111	23%	?
Nn1c(Cc2cccc3ccccc23)nnc1SCc1ccc(Cl)c(Cl)c1	?	i	-72*	?	i
Clc1ccc2nccnc2c1	.	?	.	.	i
C=CCNc1nc(NC2CCN(C)CC2)c2cc(OC)c(OC)cc2n1	.	?	.	.	i
Cc1ccc(C(=O)N/C(=C\c2ccc(-c3ccccc3[N+](=O)[O-])o2)C(=O)NCCCN2CCOCC2)cc1	?	i	58	?	i
Cc1ccccc1CNC(=O)CN1C(=O)C2CCCCN2c2ccc(C(=O)N3CCCC3)cc21 (stereo unspecified)	.	i	.	.	i
CCOC(=O)Nc1nc(-c2ccccc2)c(C(=O)c2ccccc2)s1	1.2µM*	0.82µM*	46	0.92µM*	1.2µM*
CN1CC=C2C(C#N)=C(N)C(C#N)(C#N)C(c3ccsc3)C2C1 (stereo unspecified)	-7%	i	5	-14%	i
SMILES	MCF10A rerep	KB-3-1 cytotox	IL1B secr inh	SW480 rereplic	KB-V1 cytotox
Nc1nc(N)nc(-c2cc(O)ccc2O)n1	?	?	?	?	i
Cc1ccsc1/C=C/c1ccc2cccc(O)c2n1	?	?	-26	?	13µM*
Cc1ccc(C(=O)NCCNC(=O)c2ccccn2)cc1	-1%	i	-8	-9%	i
CCOC(=O)c1c(C)[nH]c(C(=O)COC(=O)CCSc2ccccc2)c1C	29%	?	16	14%	1.6µM*
Cc1cccc(Sc2ccc([N+](=O)[O-])cc2[N+](=O)[O-])n1	?	i	-171*	5%	i
CCOc1ccc(NC(=S)c2ccncc2)cc1	-74%	23µM*	-22	-124%	21µM*
N#Cc1c(NC(=O)CSc2ncccn2)oc(-c2ccccc2)c1-c1ccccc1	18%	i	5	-9%	?
C[C@H](CO)N1C[C@H](C)[C@@H](CN(C)C(=O)c2ccc3ccn(C)c3c2)OCc2cn(nn2)CCCC1=O	.	i	25	.	i
Cc1c(NC(=O)COC(=O)c2cccc(F)c2)c(=O)n(-c2ccccc2)n1C	.	i	0	.	i
C/C(=N/NC(N)=S)c1ccc(Br)s1	0%	?	-6	?	8.2µM*
CCCCCCCCN1[C@@H](CC(=O)O)c2ccc(/C=C/C(=O)O)cc2S1(=O)=O	.	i	.	.	i
CN1CCN(C(=S)NC(=O)c2ccc(S(=O)(=O)N3CCOCC3)cc2)CC1	3%	i	0	-35%	i
Cc1ccc(Nc2nc(Cl)nc(N(C)C#N)n2)cc1	?	i	-114*	2%[9.22 µM]	i
COc1cc(C(=O)NCCOc2ccccc2)cc(OC)c1OC	2%	i	-15	0%	?
COc1ccc(C(=O)C2CC2c2ccc3c(c2)OCO3)cc1 (stereo unspecified)	?	i	-7	2%	i
COc1ccc(Cn2nnnc2CN2CCc3ccccc32)cc1	9%	i	24	23µM*	i
COCCN1Cc2cc3cc(C)ccc3nc2SC1=Nc1ccc(OC)cc1	12%	i	-53*	?	i
CN(c1ccc(OCC(=O)OCC(=O)NCc2ccco2)cc1)S(=O)(=O)c1ccc2ccccc2c1	0%	i	9	0%	i
CCOC(=O)C1C(=O)NC(C(=O)OCC)(C(=O)OCC)C1C(C)CC (stereo unspecified)	-38%	i	-5	-8%	?
O=C(CCl)Nc1c(C(=O)Nc2ccc3c(c2)OCCO3)oc2ccccc12	7.3µM*	?	-99*	?	?
COc1ccc(NC(C)C(=O)Nc2cccc(S(=O)(=O)N3CCOCC3)c2)cc1OC (stereo unspecified)	14%	?	?	78%	?
CCOC(=O)N1CCN(CC(=O)Nc2nc3ccccc3s2)CC1	8%	i	16	1%	12µM*
CCN(CC)CCN(Cc1cc2ccc(C)cc2[nH]c1=O)C(=S)Nc1ccccc1C(=O)OC	9%	?	-77*	?	?

Screening results from PubChem.
